From PubChem BioAssay (NCI)
Compounds without any hit were thinned out: in the full panel of roughly 83,000, 20% have a hit.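 The endpoint reported here, percent growth, reads 100 for growth as untreated, 0 for no net growth and -100 for all cells dead.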 A number with no mark means an inactive call. The source made the active and inactive calls. The calls were made as follows: active = growth percent below 10; inactive = the rest.

Tests used:
Test in all cases: NCI-60 one-dose screen, 48 h (100 = growth as untreated, 0 = no growth, -100 = all killed)
Conditions in all cases: 10 µM unless noted
NCI-H23 lung = test system: NCI-H23 lung
NCI-H226 lung = test system: NCI-H226 lung
NCI-H322M lung = test system: NCI-H322M lung
HOP-62 NSCLC = test system: HOP-62 NSCLC
NCI-H460 lung = test system: NCI-H460 lung
HOP-92 NSCLC = test system: HOP-92 NSCLC
NCI-H522 lung = test system: NCI-H522 lung
A549/ATCC NSCLC = test system: A549/ATCC NSCLC
786-0 renal = test system: 786-0 renal
COLO 205 colon = test system: COLO 205 colon
DU-145 prostate = test system: DU-145 prostate
K-562 leukemia = test system: K-562 leukemia
MDA-MB-231 breast = test system: MDA-MB-231 breast
RXF 393 renal = test system: RXF 393 renal
SF-268 CNS = test system: SF-268 CNS
SF-295 CNS = test system: SF-295 CNS
SF-539 CNS = test system: SF-539 CNS
UACC-257 melanoma = test system: UACC-257 melanoma
M14 melanoma = test system: M14 melanoma
MALME-3M melanoma = test system: MALME-3M melanoma

| SMILES | growth (NCI-H23 lung) | growth (NCI-H226 lung) | growth (NCI-H322M lung) | growth (HOP-62 NSCLC) | growth (NCI-H460 lung) | growth (HOP-92 NSCLC) | growth (NCI-H522 lung) | growth (A549/ATCC NSCLC) | growth (786-0 renal) | growth (COLO 205 colon) | growth (DU-145 prostate) | growth (K-562 leukemia) | growth (MDA-MB-231 breast) | growth (RXF 393 renal) | growth (SF-268 CNS) | growth (SF-295 CNS) | growth (SF-539 CNS) | growth (UACC-257 melanoma) | growth (M14 melanoma) | growth (MALME-3M melanoma) |
| --- | --- | --- | --- | --- | --- | --- | --- | --- | --- | --- | --- | --- | --- | --- | --- | --- | --- | --- | --- | --- |
| Nc1ccc(Br)cn1 | 104% | 99.9% | 104% | 101% | 106% | 89.4% | 95.4% | 103% | 106% | 113% | 112% | 117% | 99.3% | 108% | 110% | 114% | 99.1% | 106% | 98.6% |  |
| Cn1cc(-c2csc(-c3cn(CCNC(=O)OC(C)(C)C)c4ccc(F)cc34)n2)c2cccnc21 | 57% | 50.8% | 83.9% | 65.7% | 85.9% |  | 44.3% | 63.1% | 88.1% | 67.5% | 94.2% | 56.4% | 78.4% | 105% | 81.4% | 86.2% | 81.7% | 94.2% | 52.3% | 83.2% |
| COc1cccc(-c2nn(-c3ccccc3)cc2-c2ccnc(NCCNS(=O)(=O)c3ccc(C(F)(F)F)cc3)c2)c1 | 17.1% | 34.8% | 45.1% | 35.6% | 11.4% |  | 1.9% (active) |  | 3.75% (active) | -73.5% (active) | 46.6% | 3.79% (active) | 6.28% (active) | -22.2% (active) | 36% | 3.05% (active) | 2.91% (active) |  |  | -17.9% (active) |
| Cn1cc(-c2csc(-c3cn(C(=O)OC(C)(C)C)c4ccc(Br)cc34)n2)c2cccnc21 | 92.2% | 101% | 88.9% | 99.2% | 62.3% | 98.7% | 96.3% |  | 99.9% | 86% | 108% | 97.6% | 75.3% | 88.5% | 94.7% | 79.8% | 106% | 114% | 104% |  |
| C/C(=C(/c1ccccc1)c1ccc(N2C(=O)c3cccc4c(NCc5ccccc5)ccc(c34)C2=O)cc1)c1ccccc1 | 89.8% | 89.1% | 97.6% | 100% | 99.8% |  | 93.1% | 92.6% | 103% | 112% | 101% | 85.8% | 96.1% | 112% | 102% | 96.2% | 98.6% | 106% | 89.1% | 96.3% |
| O=S(=O)(NCCNc1cc(-c2cn(-c3ccccc3)nc2-c2cccc(O)c2)ccn1)c1ccccc1 | 57.4% | 67.1% | 82% | 77.7% | 49.1% |  | 42.3% | 45.5% | 55.3% | 18.3% | 76.2% | 9.58% (active) | 28% | 66.3% | 69.7% | 43.2% | 70% |  | 53.9% | 76.4% |
| Cc1cc(C)nc(NC(N)=NCCc2ccccc2)n1 | 50.4% | 52.6% | 52.1% | 52.4% | 23.9% |  | 29.9% | 33.1% | 50.1% | 40.1% | 42.6% |  | 51.6% | 51.4% | 39.5% |  | 36.7% | 30.2% | 31.8% |  |
| Cc1cc(C)c(NC(=O)c2sc3nc4c(cc3c2N)CCCC4)c(C)c1 | 59.8% | 78.6% | 88.7% | 24.1% | 28.8% |  | 4.49% (active) | 50.1% | 47.3% | 42.6% | 70.3% | 12.4% | 71.8% | 57.9% | 48.8% | 29.2% | 26.9% |  |  | 44.7% |
| CCC(c1ccc(OC)cc1)C(CC)c1ccc(O)c(CN2CCCCC2)c1 (stereo unspecified) | 63.5% | 70% | 70.7% | 95.5% | 77.1% |  | 72.3% | 84% | 59.5% | -12.9% (active) | 86.6% | 15.4% | 77.6% | 53.7% | 86.1% | 78.9% | 69.3% |  | 44.3% | 28.1% |
| Cc1ccc2[nH]cc(-c3nc(-c4cn(C)c5ncccc45)cs3)c2c1 | 74.7% | 74.2% | 101% | 105% | 91.4% |  | 86.5% | 75.5% | 91.3% | 97.9% | 97.7% | 59.4% | 83.4% | 100% | 97% | 77.9% | 93.8% | 94% | 80% |  |
| COc1cc(-c2nc(-c3ccccc3)c(-c3ccccc3)[nH]2)cc(OC)c1O | -31.9% (active) | 48.9% | 13% | -26.5% (active) | -37.5% (active) | 38.2% | -23% (active) |  | 19.3% | -73.8% (active) | -23.5% (active) | 3.86% (active) | 0.0647% (active) | -48.8% (active) | 4.5% (active) |  | 0.938% (active) | 6.33% (active) | -18.8% (active) | -28.9% (active) |
| COc1cc2nc(Cl)nc(Nc3cccc(C(=O)/C=C/c4ccc(Br)cc4)c3)c2cc1OC | 96.6% | 83% | 95.1% | 98% | 104% |  | 84.3% | 85.1% | 87% | 101% | 97.6% | 35.9% | 78% | 85.1% | 94.5% | 86.1% | 82.2% | 107% | 89.8% | 105% |
| O=Cc1nc2ccccc2[nH]1 | 97.9% | 97.6% | 110% | 90.1% | 109% |  | 84.8% | 84.5% | 101% | 106% | 105% | 97.6% | 94.9% | 112% | 104% | 101% | 97.5% |  | 90.9% | 104% |
| O=C(CCCCCn1c2ccccc2c2c3c(c4c5ccccc5[nH]c4c21)C(=O)N(O)C3=O)N1CCOCC1 | 52% | 19.1% | 74.4% | 11.6% | 35.8% |  | 9.19% (active) | 91.4% | 80.3% | 62% | 69.6% | 33.6% | 48.2% | 56% | 47.4% | 28.5% | 35.6% |  | 38.6% | 113% |
| Nc1nc(N)c2nc3c(nc2n1)CCCCCCCCCC3 | 37.1% | 102% | 59.1% | 58.1% | 14.3% |  | 53.8% | 20.4% | 31.9% | 54.1% | 53.6% | 29.1% | 84.9% | 80% | 42.1% |  | 59.6% | 55.5% | 33.1% | 79.1% |
| CCCCC[C@H]1CC=C2C(=O)C=C[C@@H]2CC=CCCCC(=O)O[C@@H](CCCCC)CC=C2C(=O)C=C[C@@H]2CC=CCCCC(=O)O[C@@H](CCCCC)CC=C2C(=O)C=C[C@@H]2CC=CCCCC(=O)O1 | -16.4% [8.75 µM] (active) | 6.47% [8.75 µM] (active) | 17.9% [8.75 µM] | -10.6% [8.75 µM] (active) | 0.981% [8.75 µM] (active) |  | -48.5% [8.75 µM] (active) | -29.7% [8.75 µM] (active) | -48.7% [8.75 µM] (active) | -30.7% [8.75 µM] (active) | 10.6% [8.75 µM] | 5.31% [8.75 µM] (active) | -37.2% [8.75 µM] (active) | -65.4% [8.75 µM] (active) | 14.4% [8.75 µM] | 2.07% [8.75 µM] (active) | -8.63% [8.75 µM] (active) | -3.87% [8.75 µM] (active) | -26.3% [8.75 µM] (active) | -14.3% [8.75 µM] (active) |
| CC(=O)Oc1ccccc1C(=O)/C=C/c1cccc([N+](=O)[O-])c1 | 87.9% | 94.2% | 99.2% | 99.2% | 82.5% |  | 55.9% | 95.6% | 81.6% | 86.7% | 75% | 28.1% | 85.2% | 60.4% | 62.6% | 68.7% | 80.8% | 103% | 96.4% |  |
